Each structure is given as a SMILES string. The campaign covered roughly 48,000 compounds. About 13,000 (27%) showed an effect of 50% or more. The list shows a part of the results.

The assay has as its system Wolbachia pipientis. In words: Anti-Wolbachia Cell-Based Screen. More on the design: scale not given: in the data most compounds retested in dose-response had high values. To be noted: 5 µM. In kind it is functional.
Turning to `O=C(O)C(F)(F)F.O=C1CO[C@@H]2CN(Cc3cccs3)C[C@H]2N1CC1CC1`, the “Percent Effect” value is given as 3.643%.
For the molecule `Cc1cccc(CN2CCCC2(C(N)=O)c2cnccn2)n1` (stereo not drawn), the “Percent Effect” value was 94%.
Turning to `CC(C)N(C)S(=O)(=O)N1CCN(Cc2ccco2)CC1`, the “Percent Effect” value is recorded as -10.02%.
`CC(C)=CCN1CCN(C(=O)CSc2ccccn2)[C@H]2CS(=O)(=O)C[C@H]21`: the “Percent Effect” value was 6.252%.
As for `COCCN(Cc1cnn(C)c1)Cc1ccc(C)o1`, the figure is 2.974%; as for `CSc1ccc(NCc2csc(C)n2)cc1F`, 74.08%.
As for `COc1ncccc1CNC(=O)C1CC(=O)N(C)C1` (stereo not drawn), the figure is -5.362%; as for `Cc1cccnc1C(Nc1nccc(C2CCCC2)n1)C1CC1` (stereo not drawn), -13.6%.
For `c1ccc(Cn2cccn2)c(CN2CCCCC2CCn2ccnc2)c1` (stereo not drawn) the value was -5.854%.
With `CC(=O)N(C)c1nc(Cn2nnnc2C2CCCC2)cs1`, the “Percent Effect” value amounted to 98.73%.
Turning to `O=C(NCCC(O)c1cccs1)c1ccco1` (stereo not drawn), the “Percent Effect” value is reported as -4.816%.
For `Cc1cc2[nH]c(CN3CCOC(C(F)(F)F)C3)cc(=O)n2n1` (stereo not drawn) the value was -6.733%; for `CCN(CC)C(=O)Cn1c(=O)n(Cc2ccco2)c2ncccc21`, 92.26%; for `COc1ccc(OCc2cc(C(=O)N3CCOCC3)n[nH]2)c(Cl)c1`, -1.083%.
As for `CCN(CC)C(=O)CN(C)CCn1nc2ccccn2c1=O`, the figure is 106.3%; as for `COC(=O)CCC(=O)N1CCc2[nH]nc(-c3ccc4c(c3)OCO4)c2C1`, 6.027%; as for `CC1c2ncc(Cn3cncn3)n2CCN1C(=O)c1ccccn1` (stereo not drawn), 114.5%.
For `CC(C)Cc1ccc(S(=O)(=O)Nc2ccc(=O)n(C)c2)cc1` the value was -23.57%.
Take `CC(C)N1CC(C(=O)NCc2ccc(S(=O)(=O)N(C)C)cc2)CC1=O` (stereo not drawn): the “Percent Effect” value was 136.1%.
As for `CC(=O)N1CCc2c(nc(-c3ccccn3)nc2N(C)CC(O)CO)C1` (stereo not drawn), the figure is 1.269%; as for `Cc1cc(C(=O)N(C)S(C)(=O)=O)ccc1F`, -1.159%.
As for `CN(C)S(=O)(=O)N(C)C(c1cccc(F)c1)c1ccccn1` (stereo not drawn), the figure is 51.58%; as for `Cc1noc(C)c1CS(=O)(=O)CC(=O)NCCc1ccccc1`, -9.569%.
Turning to `CCCC1(NC(=O)C(c2ccccc2C)N(C)C)CC1` (stereo not drawn), the “Percent Effect” value amounted to 5.158%.
As for `O=C(NCCN1CCCCC1)c1nc2ccccc2c(=O)[nH]1`, the figure is 8.44%.
Regarding `Cc1nccnc1-n1c(COCC(=O)O)nc2c(C)cccc21`, the “Percent Effect” value turned out to be -2.278%.
Consider `CCCn1ccnc1SCC(=O)NC(Cc1ccccc1)C(C)=O` (stereo not drawn), for which the “Percent Effect” value is recorded as 22.6%.
In the case of `CC1(C(=O)Nc2ccc(F)c(-n3cccc3)c2)CCOCC1`, the “Percent Effect” value is -9.431%.
As for `Cc1ccc2cccc(C(=O)N3CCN(c4cccnn4)CC3)c2n1`, the figure is -2.333%.
With `O=C(NC[C@H]1CC[C@H](c2ccnc3ncnn32)CC1)C1CC1`, the “Percent Effect” value stood at 132.8%.
For `CN(C(=O)c1ccc[nH]1)C1CCC(NC(=O)OC(C)(C)C)CC1` (stereo not drawn) the value was -42.92%; for `Cc1ccsc1C(=O)N1CC[C@H]2CO[C@H](CN(C)C)[C@H]2C1.O=C(O)C(F)(F)F`, 3.155%; for `CC(C(=O)N1CCCN(c2ccc(C#N)cc2)CC1)n1ccnc1` (stereo not drawn), -8.735%.
As for `COc1ccc(N(Cc2ccco2)C(=O)C2CCOC2)cc1F` (stereo not drawn), the figure is -6.319%; as for `C=C/C=c1\c(=C/C)oc2c(NCc3ccccc3)nc(CC)nc12`, 112.6%.
As for `CCS(=O)(=O)N1C[C@@H]2COC[C@@H](Cc3nc(C)no3)[C@@H]2C1`, the “Percent Effect” value turned out to be 1.999%.
In the case of `COc1ccc(NC(=O)NC(C)(C)c2noc(C)n2)cc1`, the “Percent Effect” value was -12.65%.
For `NCCCn1nc(C(F)(F)F)c2c1CCC2`, the “Percent Effect” value is given as 77.67%.
As to `O=C(c1cccs1)N1CCc2c(nc(N3CCCC3)[nH]c2=O)C1`, the “Percent Effect” value worked out at 120%.
As for `Cc1noc(C)c1-c1cccc(CC2CCN(C(=O)CN)C2)n1` (stereo not drawn), the figure is 128.9%.
Turning to `c1cc(-c2c[nH]c([C@@H]3COCCN3CC3CC3)n2)ccn1`, the “Percent Effect” value is on record as -6.01%.
For `Cc1noc(C2CCCN(C(=O)c3cc(Cl)ccc3F)C2)n1` (stereo not drawn) the value was -1.909%.
`Cc1cnc(N2CCc3cc(C(=O)O)c(N(C)C)nc3CC2)nc1.O=C(O)C(F)(F)F`: the “Percent Effect” value is 100.3%.
As to `COCCCC(=O)Nc1cccnc1N1CCCCC1`, the “Percent Effect” value was 0.2962%.
For `Cc1ccsc1C(=O)Nc1cnn(CC(=O)NC2CCCC2)c1`, the “Percent Effect” value is 2.464%.
Take `Cc1cc(N(C)C)nc(N2CCCC2c2ccccn2)n1` (stereo not drawn): the “Percent Effect” value is listed as 92.86%.
As to `COC(=O)c1cc(CN2CCN(c3nc(C)cnc3C)CC2)ccc1O`, the “Percent Effect” value was -22.17%.
For `COc1ccc(CC(=O)NCCn2nc3ccccn3c2=O)cc1`, the “Percent Effect” value is recorded as 7.031%.
For `COc1ccccc1C1(CNc2ccnc(C(=O)N(C)C)c2)CC1` the value was 15.85%.
As to `CC(C)C(C)N(C)Cc1nnc(-c2ccco2)o1` (stereo not drawn), the “Percent Effect” value is -1.497%.
As for `CC(C)(C)c1ccc2c(c1)CCN2C(=O)c1nc(=O)[nH][nH]1`, the figure is 2.994%.
As for `Cn1cc(-c2nc(CN3CCN(CCO)CC3)cs2)cn1`, the figure is -9.549%; as for `Cc1ccc(CN(Cc2c[nH]cn2)C2CC(C)(C)NC(C)(C)C2)o1.O=C(O)CC(O)(CC(=O)O)C(=O)O`, 1.098%.
For `Cc1cc(CN2CCN(C(=O)C3(C#N)CCCC3)CC2)on1` the value was -5.531%.
As for `CN1N=C(C(=O)N2CCCC(CCc3cccc(F)c3)C2)CCC1=O` (stereo not drawn), the “Percent Effect” value is given as -39.97%.
Turning to `O=C(NCc1cc(Br)cs1)Nc1cn[nH]c1`, the “Percent Effect” value is 79.99%.
For `c1ccc(CO[C@H]2CN(c3ncccn3)C[C@@]23CCCO3)cc1` the value was 124.5%; for `CCOCc1cnc2n1CCN(C(=O)c1cccc3c1OCCO3)C2C` (stereo not drawn), 83.71%; for `Cc1ccc(CNC(=O)C2CCN(C(=O)c3ccco3)CC2)n1C`, 1.7%.
For `Cc1cc(C)cc(CN2C[C@H]3COC[C@H](N4CCN(C)CC4)[C@H]3C2)c1.O=C(O)C(F)(F)F.O=C(O)C(F)(F)F.O=C(O)C(F)(F)F`, the “Percent Effect” value is on record as -30.24%.
With `O=C(O)C(F)(F)F.O=C(O)C(F)(F)F.O=C(c1ccnnc1)N1CCN(Cc2cccnc2)c2ncccc2C1`, the “Percent Effect” value is recorded as 97.06%.
For `CN(C)C(=O)CCCS(=O)(=O)Cc1cc(Cl)c2c(c1)OCCO2` the value was 4.566%; for `Cc1nnc(NC(=O)CN2CCOC(Cn3cccn3)C2)s1` (stereo not drawn), -11.4%; for `CCCc1cc(=O)[nH]c2nnc(SCC(=O)NC(C)(C)C)n12`, 7.571%.
For `CNC(=O)[C@@H]1C[C@@H](N)CN1C1CCN(c2ccccc2F)CC1` the value was -6.416%; for `CC(=O)Nc1ccc(CNC(=O)CNCc2nnc(C)o2)cc1`, -22.07%; for `Cc1ccn(CCC(=O)NCc2ccco2)n1`, 113.3%.
As for `Cc1nc(-c2cccs2)ccc1C(=O)N1CCN(CCO)CC1`, the “Percent Effect” value is reported as -3.936%.
`O=C(CN1C(=O)c2ccccc2CS1(=O)=O)c1ccc(Cl)cc1`: the “Percent Effect” value is recorded as -11.99%.
As for `O=C(NCc1ccc(N2CCSCC2)cc1)NCc1cc[nH]n1`, the figure is -6.382%; as for `NCc1csc(CCc2ccccc2)n1`, -7.942%.
For `C[C@H](C(=O)N1Cc2ccccc2CC2(CCCN2C)C1)c1ccccc1` (stereo partly drawn) the value was 111.3%.
In the case of `CC1CCCN(C(=O)c2nnn(-c3ccc(C(F)(F)F)cc3)n2)C1` (stereo not drawn), the “Percent Effect” value was found to be -23.6%.
As for `O=C(NCC1CC1)C1=NOC2(CCN(S(=O)(=O)c3cccs3)C2)C1` (stereo not drawn), the figure is 6.398%.
In the case of `Cl.Cl.c1csc(N2[C@H](Cn3cncn3)C[C@@H]3CNCC[C@@H]32)n1`, the “Percent Effect” value is recorded as 3.496%.
As for `Cc1c(C(=O)NCCC(=O)N2CCOCC2)oc2c(C)cccc12`, the figure is -0.1879%; as for `Cc1cc(-c2nn3c(C4CC4)nnc3s2)on1`, 189.6%.
Turning to `CCOCC(=O)NC1(c2cccc(Br)c2)CC1`, the “Percent Effect” value is on record as -23.15%.
As to `CN1CCCN(C(C(=O)O)c2ccc3c(c2)OCO3)CC1` (stereo not drawn), the “Percent Effect” value is listed as -6.004%.
As to `Cc1ncc2c(n1)CN(Cc1cccc3c1OCCO3)CC2`, the “Percent Effect” value is -20.45%.
As for `COc1ccccc1C(=O)N(Cc1nc(C)cs1)CC1CCCO1` (stereo not drawn), the figure is -4.042%; as for `O=C(CCOCC(F)(F)F)N1CCCC(n2ccnc2)C1` (stereo not drawn), 105.8%.
On to `CCCOCCn1ncc(N2CCc3ccccc3C2)cc1=O`, for which the “Percent Effect” value is reported as -4.867%.
As for `CNS(=O)(=O)c1cccc(C(C)NCc2nccn2C(C)C)c1` (stereo not drawn), the figure is -13.68%; as for `O=c1cc(CNS(=O)(=O)C2CC2)nc2n1CCCNC2`, 10.88%.
As for `Cc1nc(CN2CCN(C(=O)CCc3cccnc3)CC2)no1`, the “Percent Effect” value is on record as -0.7807%.
For `CCc1ccc(CNC(=O)N2CCN(Cc3cc(C)no3)CC2)s1` the value was 7.686%; for `COC(=O)c1ccc(N2CCN(CC(=O)NC(N)=O)C(C)C2)cc1` (stereo not drawn), 126.9%.
Take `CCc1ccc(OCC(O)CN2CCN(S(C)(=O)=O)CC2)cc1` (stereo not drawn): the “Percent Effect” value is on record as 13.83%.
With `O=C1CC(c2ccsc2)c2sc(C(=O)O)c(-c3ccccc3)c2N1` (stereo not drawn), the “Percent Effect” value was 15.35%.
As to `Cc1nc(C)n(CC2CCCN(Cc3cccc(C(N)=O)c3)C2)n1` (stereo not drawn), the “Percent Effect” value is 133.9%.
For `CC(CO)NC(=O)Nc1ccc(CC#N)cc1` (stereo not drawn) the value was -17.07%; for `COc1cc(-c2nc3c([nH]2)CCCNC3=O)cc(OC)c1OC`, 91%.

Source of the values: ChEMBL document CHEMBL3988442, “University of Dundee, Small-Polar-MMV Screening Library” (2021).
